This note sets out measurements from PubChem BioAssay (EPA / NIEHS).

One may read the AC50 as the midpoint of the concentration-response curve, whichever way the signal moves.

A short description of assay [1]: BSK_LPS_PGE2: BioMAP Diversity Plus: LPS Assay for Prostaglandin E2 (PGE2) Biomarker Activity (AID 2283082).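 For AC50: secreted prostaglandin E2 measured by ELISA in LPS-stimulated co-culture.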 The following applies: primary human HUVEC with PBMC; actives raise or lower the signal. An outline of the steps:
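Compounds were added to the LPS co-culture of endothelium and PBMC, and PGE2 was measured by ELISA after 24 h. Responses in either direction were fitted with DMSO as baseline.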

Read-out in assay [2]: Macrophage colony-stimulating factor (MCSF), CSF1 (gene 1435)
The assay can be described thus: BSK_LPS_MCSF: BioMAP Diversity Plus: LPS Assay for Macrophage colony-stimulating factor (MCSF) Biomarker Activity (AID 2283083). The following applies: primary human HUVEC with PBMC; actives raise or lower the signal. An outline of the steps: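 Bidirectional fitting against DMSO was applied to M-CSF levels read by ELISA at 24 h post-dose. The system pairs human umbilical vein endothelium with peripheral blood mononuclear cells; parallel SRB staining tracked cytotoxicity.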

Read-out in assay [3]: Tissue Factor, F3 (gene 2152)
The assay can be described thus: BSK_LPS_TissueFactor: BioMAP Diversity Plus: LPS Assay for Tissue Factor Biomarker Activity (AID 2283084). The following applies: primary human HUVEC with PBMC; actives raise or lower the signal. An outline of the steps: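 Compound was added to an endothelial cell/PBMC co-culture, and after 24 h tissue factor (CD142) was read by ELISA. Gain or loss of signal was fitted against a DMSO baseline, and parallel SRB staining (560 nm) tracked overt cytotoxicity.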

Read-out in assay [4]: Tumor necrosis factor (Homo sapiens) (UniProt P01375)
The assay is described as follows: BSK_LPS_TNFa: BioMAP Diversity Plus: LPS Assay for Tumour Necrosis Factor alpha (TNFa) Biomarker Activity (AID 2283085).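 For AC50: TNFa protein level quantified by ELISA in the co-culture.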 The following applies: primary human HUVEC with PBMC; actives raise or lower the signal. The method, boiled down:
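Cells (umbilical vein endothelium plus peripheral blood mononuclear cells) were dosed with chemical, incubated 24 h, then TNFa was quantified by ELISA; values derive from bidirectional fitting with DMSO as baseline.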

Read-out in assay [5]: Vascular cell adhesion molecule 1 (VCAM1), VCAM1 (gene 7412)
The assay is described as follows: BSK_LPS_VCAM1: BioMAP Diversity Plus: LPS Assay for Vascular cell adhesion molecule 1 (VCAM1) Biomarker Activity (AID 2283086). Conditions: primary human HUVEC with PBMC; actives raise or lower the signal. The method, boiled down: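 Cells are dosed in an LPS-stimulated endothelial/mononuclear co-culture and, after 24 h, VCAM-1 is quantified by ELISA. Activity in either direction is fitted relative to the DMSO negative control.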

Read-out in assay [6]: CD38, CD38 (gene 952)
The assay is described as follows: BSK_SAg_CD38: BioMAP Diversity Plus: SAg Assay for CD38 Biomarker Activity (AID 2283087). Conditions: primary human HUVEC with PBMC; actives raise or lower the signal. An outline of the steps: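 CD38 quantified by ELISA (fluorescence) in a superantigen-activated endothelial cell–PBMC co-culture at 24 h post-dose. Activity fitted in both directions relative to DMSO; parallel SRB and Alamar Blue cytotoxicity read-outs.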

Read-out in assay [7]: CD40, CD40 (gene 958)
The assay can be described thus: BSK_SAg_CD40: BioMAP Diversity Plus: SAg Assay for CD40 Biomarker Activity (AID 2283088). Conditions: primary human HUVEC with PBMC; actives raise or lower the signal. The method, boiled down: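 CD40 is measured by fluorescence ELISA in an endothelial/PBMC primary human co-culture at 24 h post-dose. Fitting is bidirectional, DMSO baseline. Parallel SRB staining (560 nm) flags cytotoxicity.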

Read-out in assay [8]: CD69, CD69 (gene 969)
The assay is described as follows: BSK_SAg_CD69: BioMAP Diversity Plus: SAg Assay for CD69 Biomarker Activity (AID 2283089).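 For AC50: cell surface CD69 protein quantified by ELISA with fluorescence detection.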 The following applies: primary human HUVEC with PBMC; actives raise or lower the signal. The method, boiled down:
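Primary human vascular co-culture (umbilical vein endothelium with peripheral blood mononuclear cells) exposed to test chemical for 24 h. CD69 levels quantified by fluorescence ELISA; DMSO served as negative control for bidirectional fitting.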

Read-out in assay [9]: Monocyte Chemoattractant Protein-1 (MCP1), CCL2 (gene 6347)
The assay can be described thus: BSK_SAg_MCP1: BioMAP Diversity Plus: SAg Assay for Monocyte Chemoattractant Protein-1 (MCP1) Biomarker Activity (AID 2283090). The following applies: primary human HUVEC with PBMC; actives raise or lower the signal. The method, boiled down: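 Values derive from bidirectional fitting of ELISA-measured MCP1 against DMSO controls. Readings were taken 24 h after dosing human vascular endothelial cells co-cultured with peripheral blood mononuclear cells under superantigen stimulation.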

Read-out in assay [10]: E-selectin (Homo sapiens) (UniProt P16581)
The assay can be described thus: BSK_SAg_Eselectin: BioMAP Diversity Plus: SAg Assay for Eselectin Biomarker Activity (AID 2283091). Conditions: primary human HUVEC with PBMC; actives raise or lower the signal. The method, boiled down:
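Cell-surface E-selectin is read by ELISA at 24 h in the SAg co-culture of HUVEC and PBMC. Curves are fitted in both directions relative to DMSO. Parallel SRB total-protein staining tracks overt toxicity.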

Read-out in assay [11]: Monokine induced gamma interferon (MIG), CXCL9 (gene 4283)
The assay is described as follows: BSK_SAg_MIG: BioMAP Diversity Plus: SAg Assay for Monokine induced gamma interferon (MIG) Biomarker Activity (AID 2283092). Conditions: primary human HUVEC with PBMC; actives raise or lower the signal. The method, boiled down:
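Endothelial cells and PBMC were co-cultured, exposed to test chemicals, and sampled 24 h later. MIG was measured by ELISA, and responses were fitted in both directions relative to DMSO.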

The nature of assay [12]: BSK_SAg_PBMCCytotoxicity: PBMC Cytotoxicity Assessment in the BioMAP Diversity Plus: SAg Assay (AID 2283093).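 For AC50: PBMC superantigen activated with SEB plus TSST-1 one hour after compound addition.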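 Note: PBMC viability measured as Alamar Blue reduction fluorescence at 546/580 nm; fitted both ways against DMSO so a hit may be loss or gain of signal.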 Conditions: primary human HUVEC with PBMC. An outline of the steps:
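Alamar Blue reduction (6 h, ex/em 546/580 nm) read after 90 h culture of PBMC pre-dosed 1 h then stimulated with SEB plus TSST-1, 20 ng/mL each. Gain or loss of signal fitted relative to DMSO.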

Read-out in assay [13]: Interleukin-8 (IL8), CXCL8 (gene 3576)
The assay can be described thus: BSK_SAg_IL8: BioMAP Diversity Plus: SAg Assay for Interleukin-8 (IL8) Biomarker Activity (AID 2283094). Conditions: primary human HUVEC with PBMC; actives raise or lower the signal. An outline of the steps: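 Chemicals were dosed onto a human endothelial–PBMC co-culture, and IL-8 was quantified by ELISA after 24 h. Both increases and decreases were fitted relative to DMSO.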

Assay [14] can be described thus: BSK_SAg_Proliferation: Cell Proliferation Assessment in the BioMAP Diversity Plus: SAg Assay (AID 2283095).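 Note: relative cell number as total protein by SRB absorbance in sub-confluent culture.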 Conditions: primary human HUVEC with PBMC. The method, boiled down:
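Absorbance of sulforhodamine B at 560 nm reports total protein in a human vascular endothelial/PBMC co-culture after 96 h chemical exposure. Gain or loss of signal is fitted in both directions against DMSO.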

Assay [15] can be described thus: BSK_SAg_SRB: Viability Assessment in the BioMAP Diversity Plus: SAg Assay (AID 2283096).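 Note: cells read one day after compound addition; hits may be either gain or loss of signal compared with DMSO.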 Conditions: primary human HUVEC with PBMC. The method, boiled down: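 SRB absorbance at 560 nm served as the viability read-out. Cells (HUVEC plus peripheral blood mononuclear cells) were TCA-fixed and stained 24 h post-dosing; activity fitted in both directions against DMSO controls.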

The target of assay [16] is human CYP1A1, CYP1A1 (gene 1543) (UniProt P04798). The assay is described as follows: NVS_ADME_hCYP1A1: NovaScreen (NVS) CYP450-related Enzyme Activity (ADME) Assay for human CYP1A1 (AID 2283100; active = hit-call score of the fitted dose curve at least 0.9, where 1 is the maximum). The method, boiled down:
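Chemicals were first tested in duplicate at 10 uM, and those passing a 30% inhibition threshold were rerun as concentration series topping at 20 uM. Fluorescence read-out of recombinant enzyme turnover after 1 h, relative to acetonitrile.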

Structures are written as SMILES. Records with an inconclusive call do not appear. Active and inactive are the calls of the source. Rule for the calls, unless noted: active = hit-call score of the fitted dose curve at least 0.9, where 1 is the maximum; inactive = score below 0.9.

E-selectin (Homo sapiens), sequence (P16581 whole entry, looked up): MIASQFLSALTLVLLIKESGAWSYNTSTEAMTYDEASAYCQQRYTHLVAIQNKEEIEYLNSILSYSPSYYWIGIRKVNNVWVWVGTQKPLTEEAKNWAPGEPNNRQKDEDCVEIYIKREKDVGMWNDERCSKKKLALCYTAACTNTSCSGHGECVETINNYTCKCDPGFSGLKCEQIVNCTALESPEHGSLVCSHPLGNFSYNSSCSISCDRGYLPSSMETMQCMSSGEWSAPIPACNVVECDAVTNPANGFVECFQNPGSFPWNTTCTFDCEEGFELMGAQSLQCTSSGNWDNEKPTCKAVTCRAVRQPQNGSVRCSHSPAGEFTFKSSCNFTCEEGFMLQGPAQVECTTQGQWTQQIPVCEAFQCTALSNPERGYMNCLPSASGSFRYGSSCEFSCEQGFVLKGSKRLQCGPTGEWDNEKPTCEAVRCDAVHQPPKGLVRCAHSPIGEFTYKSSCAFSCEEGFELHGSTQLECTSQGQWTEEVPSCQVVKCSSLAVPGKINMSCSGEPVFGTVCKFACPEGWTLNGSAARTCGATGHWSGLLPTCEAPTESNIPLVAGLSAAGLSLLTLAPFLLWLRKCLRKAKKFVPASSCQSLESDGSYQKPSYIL
Tumor necrosis factor (Homo sapiens), sequence (P01375 whole entry, looked up): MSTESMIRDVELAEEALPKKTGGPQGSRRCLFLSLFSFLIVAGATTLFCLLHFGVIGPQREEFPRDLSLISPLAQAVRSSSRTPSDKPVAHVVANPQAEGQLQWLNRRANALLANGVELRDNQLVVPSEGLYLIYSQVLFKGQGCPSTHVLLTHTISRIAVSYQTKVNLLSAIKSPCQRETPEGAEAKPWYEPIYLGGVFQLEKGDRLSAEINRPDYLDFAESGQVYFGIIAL
human CYP1A1, CYP1A1 (gene 1543), sequence (P04798 whole entry, looked up): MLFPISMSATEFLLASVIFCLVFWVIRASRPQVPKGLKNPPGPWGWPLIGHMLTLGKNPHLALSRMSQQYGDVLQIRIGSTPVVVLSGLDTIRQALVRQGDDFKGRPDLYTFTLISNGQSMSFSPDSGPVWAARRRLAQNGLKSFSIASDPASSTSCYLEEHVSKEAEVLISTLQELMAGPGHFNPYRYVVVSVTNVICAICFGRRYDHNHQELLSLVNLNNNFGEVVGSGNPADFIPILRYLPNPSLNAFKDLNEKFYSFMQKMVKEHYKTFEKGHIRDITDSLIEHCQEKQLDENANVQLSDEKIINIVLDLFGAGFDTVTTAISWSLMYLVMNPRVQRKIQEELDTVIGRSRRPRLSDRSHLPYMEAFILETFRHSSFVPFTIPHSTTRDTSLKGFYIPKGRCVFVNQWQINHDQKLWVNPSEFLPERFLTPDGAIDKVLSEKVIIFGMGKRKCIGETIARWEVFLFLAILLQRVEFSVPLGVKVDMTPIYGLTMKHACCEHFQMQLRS

Turning to `Cn1cc(-c2ccccc2)c(=O)c(-c2cccc(C(F)(F)F)c2)c1`, in assay [1], the AC50 is 2.7 µM (active). The result in [2], in [3], in [4], in assay [5], in assay [6] and in [7] was inactive. The result in assay [8], in assay [9], in assay [10], in [11], in assay [12] and in [13] was inactive. Besides, the outcome in [14] and in [15] was inactive.
In the case of `CC(C)(C)OOC(C)(C)CCC(C)(C)OOC(C)(C)C`, the result in assay [1], in [2], in [3], in [5], in assay [6] and in assay [7] was inactive. Moreover, the outcome in assay [8], in [9], in assay [10], in assay [11], in assay [12] and in assay [13] was inactive. In addition, the outcome in assay [14] and in [15] was inactive.
Regarding `Oc1ccc2ccc3cccc4ccc1c2c34`, the AC50 in assay [1] was 4.03 µM (active); in [2], 30.4 µM (active); in assay [3] it was 34.4 µM (active); in assay [4] it was 33 µM (active); in assay [5] it was 35.3 µM (active); in [6], 16.5 µM (active). Besides, the AC50 in [7] is 23.3 µM (active); in assay [8], 31.9 µM (active); in assay [9], 29.5 µM (active); in [10], 30.7 µM (active); in assay [11], 36.7 µM (active); in assay [12], 8.38 µM (active). Also, the concentration at half-maximal activity (AC50) is 36.1 µM (active) in assay [13], 6.09 µM (active) in [14], 30.4 µM (active) in [15] and 2.84 µM (active) in assay [16].
Consider `CN(C)[C@@H]1C(=O)C(C(N)=O)=C(O)[C@@]2(O)C(=O)C3=C(O)c4c(O)cccc4[C@@](C)(O)[C@H]3C[C@@H]12`, for which the result in [1], in assay [2], in [3], in assay [4], in assay [5] and in assay [6] was inactive. Besides, the outcome in assay [7], in assay [8], in [9], in [10], in [11] and in assay [12] was inactive. Moreover, the result in assay [13], in [14] and in [15] was inactive.
